Assay [1] is described as follows: antimalarial activity against Dd2 strain (AID 2302;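 active means growth inhibition above 50% at the single 2 µM test dose, taken to imply half-maximal potency below 2 µM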;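 further: 0% = DMSO untreated growth and 100% = chloroquine plus artemisinin killed control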). As to conditions: P. falciparum Dd2 in RBCs, LDH growth readout, 72 h; at 2 µM; hits give high values.
The nature of assay [2]: HepG2 cytotoxicity, primary screen, cytotoxicity control for P. falciparum antimalarial project, cell-based, ATP luminescence (AID 2303;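 active means inhibition above 50%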;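 further: 0% = DMSO wells and 100% = digitonin-killed cells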). The settings on record: HepG2 viability, 24-48 h, at 10 µM, hits give high values.
Assay [3] addresses L-lactate dehydrogenase (Plasmodium falciparum (isolate CDC / Honduras)) (UniProt Q27743). Nature of the assay: PfLDH activity inhibition – cell lysate, 3D7 strain, counter-screen for P. falciparum growth inhibition project (AID 2304).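 Further: 0% = vehicle and 100% = reference inhibitor.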 The settings on record: P. falciparum 3D7 crude extract, LDH APAD/NBT absorbance; at 2 µM; hits give high values.
Assay [4] is described as follows: inhibition of 3D7 malaria parasite growth – strain 3D7 (AID 2306).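 Further: 0% = DMSO wells and 100% = chloroquine plus artemisinin control wells.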 As to conditions: P. falciparum 3D7 erythrocytic growth, LDH absorbance, 72 h; at 2 µM; hits give high values.
In assay [5] the target is Calcium-dependent protein kinase 1 (Plasmodium falciparum (isolate 3D7)) (UniProt P62344). The assay is described as follows: PfCDPK1 kinase inhibitors, biochemical, TCAMS library (AID 1159585; cut-off not given, nearly all actives have IC50 up to about 0.98 µM;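 further: inhibitors leave more ATP so luminescence rises with inhibition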). The settings on record: recombinant PfCDPK1, Kinase-Glo ATP depletion luminescence.
Sequence of Calcium-dependent protein kinase 1 (Plasmodium falciparum (isolate 3D7)) (P62344 whole entry, looked up): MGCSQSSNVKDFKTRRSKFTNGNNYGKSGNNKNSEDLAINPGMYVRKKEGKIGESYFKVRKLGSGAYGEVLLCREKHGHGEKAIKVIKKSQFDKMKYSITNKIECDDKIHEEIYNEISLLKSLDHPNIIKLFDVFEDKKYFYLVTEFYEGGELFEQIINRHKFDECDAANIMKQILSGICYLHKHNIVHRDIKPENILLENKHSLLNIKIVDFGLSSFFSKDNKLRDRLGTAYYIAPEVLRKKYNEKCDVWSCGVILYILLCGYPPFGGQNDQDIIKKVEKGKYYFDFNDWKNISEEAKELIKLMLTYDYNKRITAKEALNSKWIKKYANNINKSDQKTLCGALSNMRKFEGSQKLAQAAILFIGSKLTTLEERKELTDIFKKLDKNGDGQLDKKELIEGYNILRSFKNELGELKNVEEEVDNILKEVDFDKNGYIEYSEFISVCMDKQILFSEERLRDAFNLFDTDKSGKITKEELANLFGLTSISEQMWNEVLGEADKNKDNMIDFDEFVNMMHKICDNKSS
In assay [6] the target is Plasmodium falciparum protein kinase 6 (PK6, PF3D7_1337100) (UniProt Q8IDW1). Nature of the assay: PfPK6 kinase inhibitors, biochemical, TCAMS library (AID 1159586). As to conditions: recombinant PfPK6, Kinase-Glo ATP depletion luminescence.
Sequence of Plasmodium falciparum protein kinase 6 (PK6, PF3D7_1337100) (Q8IDW1 1-305): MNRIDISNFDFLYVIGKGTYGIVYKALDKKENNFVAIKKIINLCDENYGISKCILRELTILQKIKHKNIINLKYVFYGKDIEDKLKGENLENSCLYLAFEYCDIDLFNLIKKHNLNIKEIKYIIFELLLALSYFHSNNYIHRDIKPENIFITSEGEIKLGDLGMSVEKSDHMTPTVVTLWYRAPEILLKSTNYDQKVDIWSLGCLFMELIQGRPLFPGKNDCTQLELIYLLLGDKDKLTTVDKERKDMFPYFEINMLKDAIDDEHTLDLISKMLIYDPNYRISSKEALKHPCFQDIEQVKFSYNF
Assay [7] deals with Protein kinase 7 (PK7), Plasmodium falciparum 3D7 (PF3D7_0213400) (UniProt Q7YTF7). The assay is described as follows: inhibition of Plasmodium PK7 catalytic activity – biochemical, TCAMS antimalarial set, Kinase-Glo luminescence (AID 1159587). The settings on record: recombinant PfPK7, Kinase-Glo ATP depletion luminescence.
Sequence of Protein kinase 7 (PK7), Plasmodium falciparum 3D7 (PF3D7_0213400) (Q7YTF7 1-343): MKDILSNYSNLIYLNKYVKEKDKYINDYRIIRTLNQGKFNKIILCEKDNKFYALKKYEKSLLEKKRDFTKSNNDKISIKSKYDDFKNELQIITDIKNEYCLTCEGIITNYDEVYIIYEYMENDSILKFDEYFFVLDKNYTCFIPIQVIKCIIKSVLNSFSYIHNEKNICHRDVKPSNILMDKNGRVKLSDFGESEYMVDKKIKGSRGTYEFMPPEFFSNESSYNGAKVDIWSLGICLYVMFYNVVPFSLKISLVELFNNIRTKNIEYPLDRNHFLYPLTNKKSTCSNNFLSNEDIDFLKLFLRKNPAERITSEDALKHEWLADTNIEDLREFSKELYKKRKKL
Assay [8] deals with Calcium-dependent protein kinase 4 (Plasmodium falciparum (isolate 3D7)) (UniProt Q8IBS5). Nature of the assay: PfCDPK4 kinase inhibitors, biochemical, TCAMS library (AID 1159588; cut-off not given, nearly all actives have IC50 up to about 0.91 µM). The settings on record: recombinant PfCDPK4, Kinase-Glo ATP depletion luminescence.
Sequence of Calcium-dependent protein kinase 4 (Plasmodium falciparum (isolate 3D7)) (Q8IBS5 whole entry, looked up): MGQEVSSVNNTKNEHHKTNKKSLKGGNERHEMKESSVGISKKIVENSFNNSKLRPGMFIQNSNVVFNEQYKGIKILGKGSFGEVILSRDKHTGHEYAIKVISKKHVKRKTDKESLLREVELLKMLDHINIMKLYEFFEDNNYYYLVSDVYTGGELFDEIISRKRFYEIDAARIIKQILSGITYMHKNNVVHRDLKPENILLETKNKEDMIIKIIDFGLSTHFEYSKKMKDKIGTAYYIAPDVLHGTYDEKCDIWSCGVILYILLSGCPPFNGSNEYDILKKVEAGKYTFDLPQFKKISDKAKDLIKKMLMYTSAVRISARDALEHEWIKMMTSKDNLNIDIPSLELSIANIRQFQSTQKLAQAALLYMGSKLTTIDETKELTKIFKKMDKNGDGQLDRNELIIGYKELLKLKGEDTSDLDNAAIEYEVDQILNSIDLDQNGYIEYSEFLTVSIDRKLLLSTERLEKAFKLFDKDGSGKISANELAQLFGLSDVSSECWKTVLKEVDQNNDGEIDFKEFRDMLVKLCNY

Each structure is given as a SMILES string. A number with no mark means an inactive call. For part of these data: Measured potencies and affinities stand elsewhere. Activity calls are given as the source filed them. Unless noted, how the calls were made is not given here.

Sequence of L-lactate dehydrogenase (Plasmodium falciparum (isolate CDC / Honduras)) (Q27743 whole entry, looked up): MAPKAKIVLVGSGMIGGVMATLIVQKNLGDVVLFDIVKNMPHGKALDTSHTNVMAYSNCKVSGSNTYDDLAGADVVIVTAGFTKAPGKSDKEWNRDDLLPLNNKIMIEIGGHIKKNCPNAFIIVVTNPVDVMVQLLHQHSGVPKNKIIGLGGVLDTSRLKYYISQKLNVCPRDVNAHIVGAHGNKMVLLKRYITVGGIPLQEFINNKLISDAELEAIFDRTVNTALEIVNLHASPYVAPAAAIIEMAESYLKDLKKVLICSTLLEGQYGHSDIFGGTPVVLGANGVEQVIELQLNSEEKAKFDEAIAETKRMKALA

As for `CCN(CC)CCCNc1ncc2c(-c3ccc(NC(=O)Nc4cc(C(F)(F)F)ccc4F)c(F)c3)nn(C)c2n1`, the growth inhibition in assay [1] is 68% (active); in assay [4] it was 94% (active). Also, the inhibition is 100% (active) in assay [2] and 3% in assay [3]. The outcome in assay [5], in assay [6], in assay [7] and in assay [8] was inactive.
For the molecule `O=C(Nc1cccc(-c2nn3ccccc3c2-c2ccnc(Nc3ccccc3)n2)c1)c1cc(F)ccc1F`, the growth inhibition is 75% (active) in assay [1] and 98% (active) in assay [4]. Also, the inhibition in assay [2] is 8%; in assay [3] it was 0%. Further, the outcome in assay [5], in assay [6], in assay [7] and in assay [8] was inactive.
For the molecule `C[C@@H]1CN(c2cccc3c2nc(-c2cncc(C#N)c2)n3CCNCc2ccccc2)C[C@H](C)O1`, the growth inhibition was 9% in assay [1] and 83% (active) in assay [4]. For the same molecule, the inhibition in assay [2] is -5%; in assay [3], 5%. Further, the outcome in assay [5], in assay [6], in assay [7] and in assay [8] was inactive.
Turning to `O=C(NCCCCN1CCC(c2ccc3c(c2OCC2CC2)CCCC3)CC1)c1ccc(NC(=O)c2ccc(Cl)cc2)cc1`, the growth inhibition was 93% (active) in assay [1] and 101% (active) in assay [4]. The inhibition is 23% in assay [2] and -4% in assay [3]. Besides, the result in assay [5], in assay [6], in assay [7] and in assay [8] was inactive.
As to `CCCCCCN1CCN(Cc2cccc(NC(=O)c3cc4ccccc4o3)c2)CC1`, the growth inhibition was 83% (active) in assay [1] and 93% (active) in assay [4]. In addition, the figures for the inhibition in assay [2] and in assay [3] were 20% and 3%, respectively. For the same molecule, the outcome in assay [5], in assay [6], in assay [7] and in assay [8] was inactive.
As to `CCOC(=O)c1cn(CC)c2cc(F)c(OC3C[C@@H]4CC[C@@]3(C)C4(C)C)cc2c1=O` (some centres undefined), the growth inhibition in assay [1] was 70% (active); in assay [4] it was 91% (active). Also, the inhibition in assay [2] was -7%; in assay [3], -1%. In addition, the result in assay [5], in assay [6], in assay [7] and in assay [8] was inactive.
In the case of `Cc1cc2c(cc1C(F)(F)F)N(C(=O)Nc1cc(C(=O)NCCN(C)C)cc(C(F)(F)F)c1)CC2`, the figures for the growth inhibition in assay [1] and in assay [4] were 50% (active) and 100% (active), respectively. Further, the inhibition in assay [2] is 19%; in assay [3], -7%. Further, the result in assay [5], in assay [6], in assay [7] and in assay [8] was inactive.
For the molecule `CC1CCCN(Cc2c(O)ccc3c(=O)c(-c4nc5ccccc5s4)c(N)oc23)C1` (centres undefined), the values for the growth inhibition in assay [1] and in assay [4] were 99% (active) and 100% (active), respectively. Besides, the inhibition in assay [2] was 20%; in assay [3], -2%. Moreover, the result in assay [5], in assay [6], in assay [7] and in assay [8] was inactive.
As to `O=C1COc2ccc(CNC3CCC(O)(CCc4ccnc5cc6c(cc45)OCCO6)CC3)nc2N1` (centres undefined), the figures for the growth inhibition in assay [1] and in assay [4] were -1% and 92% (active), respectively. For the same molecule, the inhibition in assay [2] was -5%; in assay [3], -6%. In addition, the outcome in assay [5], in assay [6], in assay [7] and in assay [8] was inactive.
For the molecule `O=c1cc(NCCNCc2cccc(-c3ccccc3)c2)[nH]c2ccccc12`, the growth inhibition in assay [1] was 68% (active); in assay [4], 93% (active). For the same molecule, the inhibition in assay [2] was -2%; in assay [3], -6%. Besides, the outcome in assay [5], in assay [6], in assay [7] and in assay [8] was inactive.
On to `Cc1nnsc1C(=O)Nc1ccc(-c2ccc(-c3nc4c(C)cccc4[nH]3)s2)cc1`, for which the growth inhibition is 61% (active) in assay [1] and 100% (active) in assay [4]. The inhibition in assay [2] is 63% (active); in assay [3], 2%. Also, the result in assay [5], in assay [6], in assay [7] and in assay [8] was inactive.
Consider `Cc1cccc2[nH]c(-c3ccc(-c4cccc(NC(=O)C(C)CN(C)C)c4)s3)nc12` (centres undefined), for which the growth inhibition in assay [1] is 69% (active); in assay [4], 92% (active). In addition, the figures for the inhibition in assay [2] and in assay [3] were 12% and 0%, respectively. Moreover, the outcome in assay [5], in assay [6], in assay [7] and in assay [8] was inactive.
As to `O=C(Nc1ccc(F)cc1)NC1CCN(c2ccnc3cc(Cl)ccc23)CC1`, the growth inhibition in assay [1] is 57% (active); in assay [4], 97% (active). Moreover, the inhibition in assay [2] is 10%; in assay [3] it was 0%. For the same molecule, the outcome in assay [5], in assay [6], in assay [7] and in assay [8] was inactive.
For `O=C(Nc1ccccc1F)NC1CCN(c2ccnc(Nc3ccc(F)cc3)n2)CC1`, the growth inhibition was 63% (active) in assay [1] and 99% (active) in assay [4]. In addition, the inhibition in assay [2] is 13%; in assay [3], -4%. Also, the outcome in assay [5], in assay [6], in assay [7] and in assay [8] was inactive.
On to `c1ccc(CCNCc2ccc(-c3cccc(CNc4ccc5ncccc5c4)c3)cc2)cc1`, for which the growth inhibition was 17% in assay [1] and 91% (active) in assay [4]. The inhibition in assay [2] was 30%; in assay [3] it was 3%. Further, the outcome in assay [5], in assay [6], in assay [7] and in assay [8] was inactive.
`CC(C)(C)NCCN(Cc1ccc(-c2ccc(C(F)(F)F)cc2)cc1)C(=O)Cn1c(CCc2cccc(F)c2F)nc(=O)c2ccccc21`: the growth inhibition is 68% (active) in assay [1] and 99% (active) in assay [4]. Besides, the inhibition is 46% in assay [2] and -4% in assay [3]. The outcome in assay [5], in assay [6], in assay [7] and in assay [8] was inactive.
Regarding `COc1cc2nccc(Nc3ccc4c(cnn4Cc4ccccc4F)c3)c2cc1OC`, the growth inhibition is 91% (active) in assay [1] and 101% (active) in assay [4]. The inhibition in assay [2] is 55% (active); in assay [3], -8%. The result in assay [5], in assay [6], in assay [7] and in assay [8] was inactive.
Turning to `Cc1cc(N[C@@H](Cc2ccccc2)C(=O)NCc2cccc(F)c2)nc(NCCc2cccnc2)n1`, the growth inhibition in assay [1] is 40%; in assay [4], 92% (active). In addition, the inhibition is 18% in assay [2] and -2% in assay [3]. Also, the outcome in assay [5], in assay [6], in assay [7] and in assay [8] was inactive.

Values taken from PubChem BioAssay.
